Screens: PubChem BioAssay, The Scripps Research Institute Molecular Screening Center
NCOA3 inh – human NCOA3 inhibition; Q9Y6Q9; AID 588352; HEK293 GAL4-SRC3 luciferase reporter, luminescence; inhibition, % at 3.6 µM; hit rate 0.17% among 360,000;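 active = inhibition above a per-campaign cutoff, the mean of all compounds plus 3 SD, cut at about 60% in these data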;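 also: 0% = DMSO-treated cells and 100% = gossypol-treated cells at 36 µM; higher means less SRC3-driven luciferase light from the GAL4 reporter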
COUP-TFII inh – blocks human COUP-TFII nuclear receptor; P24468; HEK293T NGFI-A luciferase reporter, luminescence; hit rate 0.7% among 370,000; inhibition, % at 8.6 µM;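 active = inhibition above a per-plate cutoff, mean inhibition of test wells between control levels plus 3 SD, cut at about 38% in these data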;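 also: cells cotransfected with COUP-TFII expression vector driving the NGFI-A reporter; 0% = median of COUP-TF2 test wells and 100% = reporter-only cells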
NCOA1 inh – human NCOA1 inhibition; Q15788; HEK293 GAL4-SRC1 luciferase reporter, luminescence; inhibition, % at 3.6 µM; hit rate 0.12% among 360,000; AID 588354;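 active = inhibition above the campaign mean plus 3 SD, with each screening campaign given its own cutoff, cut at about 60% in these data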;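 also: 0% = DMSO treated cells and 100% = gossypol at 36 µM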
SRC2 inh – human SRC2 (NCOA2) inhibition; Q15596; HEK293 GAL4-SRC2 luciferase reporter, luminescence; inhibition, % at 9 µM; hit rate 0.17% among 370,000; AID 651957;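 active = inhibition above the mean inhibition of all tested compounds plus 3 SD, set per campaign, cut at about 52% in these data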;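 also: 0% = DMSO treated cells and 100% = cells given Gossypol at 36 µM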
GalR3 antag – blocks the human galanin receptor 3. O60755. HEK293 GalR3-CNG cAMP membrane potential fluorescence; galR3 body fused to GalR1 C-terminus. inhibition, % at 3 µM. hit rate 0.44% among 360,000. AID 651719;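 active = inhibition above the screen-wide average plus 3 SD, cut at about 13% in these data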;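 also: forskolin and galanin both at EC90 stimulate the cells; cAMP rise reported by CNG channel membrane potential dye signal; 0% = forskolin plus galanin with DMSO and 100% = forskolin alone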
LRH-1 inv ag – suppresses constitutive activity of human LRH-1 | inhibition, % at 3.6 µM | hit rate 0.13% among 360,000 | HEK293T StAR-luciferase reporter, LRH-1 transfected, 24 h | AID 602396;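 active = inhibition above the mean inhibition of all tested compounds plus 3 SD, cut at about 73% in these data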;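 also: 0% = DMSO wells and 100% = reporter-only cells lacking LRH-1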
Gal4-VP16 ctr – counter-screen for COUP-TFII antagonists: inhibitors of VP16 | shares compounds with COUP-TFII inh | AID 687007 | HEK293 Gal4-VP16 luciferase reporter, luminescence | hit rate 25% among 2,500 | inhibition, % at 8.5 µM; in the data active = inhibition above about 13%
COUP-TFII conf – COUP-TFII (NR2F2) inhibition, confirmation assay | shares compounds with COUP-TFII inh | HEK293 NGFI-A luciferase reporter, luminescence | inhibition, % at 8.5 µM | hit rate 45% among 2,500 | AID 687008;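 active = mean inhibition over three repeats above a set limit taken from the earlier primary screen, cut at about 38% in these data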;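 also: 100% = cells given the luciferase reporter alone without the COUP-TF2 vector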
* marks the source's active call; other numbers are inactive results; x = not tested or not shown. A selection: hits, their analogues and other compounds. The true share with any hit is near 1.1%.

SMILES	NCOA3 inh	COUP-TFII inh	NCOA1 inh	SRC2 inh	GalR3 antag	LRH-1 inv ag	Gal4-VP16 ctr	COUP-TFII conf
CC(=O)c1cn(CCOc2ccccc2C)c2ccccc12	28	61*	19	19	4	25	0	54*
CC(=O)Nc1cccc(-c2ccnc3c2CC(C(=O)Nc2ccc(F)c(Cl)c2)O3)c1 (stereo not drawn)	-12	5	5	-10	-3	1	x	x
O=C(CSc1nnc(-c2cccnc2)n1-c1ccc(Cl)cc1)Nc1ccc(S(=O)(=O)Nc2nccs2)cc1	x	12	x	0	x	x	x	x
C=CCN1C(=O)c2ccc(C(=O)N(C)CC(=O)Nc3cccc(F)c3)cc2C1=O	9	1	-4	-19	0	16	x	x
CC(C)(C)c1ccc(-c2noc(CCC(=O)NCC3CCCO3)n2)cc1 (stereo not drawn)	20	75*	22	59*	-2	40	26*	61*
O=C([C@@H]1C[C@H]1c1ccccc1)N1CC[C@H]2[C@H](CCCN2Cc2ccccc2)C1	x	12	x	-1	x	x	x	x
CCC(=O)Nc1cccc(NC(=O)c2ccccc2Br)c1	0	-8	-8	-8	4	4	x	x
O=C(CSc1nnc(COc2ccc(Cl)cc2)o1)N(c1ccccc1)C1CCS(=O)(=O)C1 (stereo not drawn)	-3	25	4	17	-8	15	x	x
NC(=O)c1ncn([C@@H]2O[C@H](C(=O)N[C@H](Cc3ccccc3)C(=O)N3CCN(c4ccc(Cl)cn4)CC3)[C@@H](O)[C@H]2O)n1	x	-6	x	11	-6	x	x	x
COC(=O)c1cc(S(=O)(=O)N2CCOCC2)c(Cl)cc1N1CCOCC1	-22	-7	-16	-17	-3	8	x	x
Cc1c(CCC(=O)N2CCC(C(=O)O)(c3ccccc3)CC2)c(=O)oc2cc3oc4c(c3cc12)CCCC4	-21	53*	1	58*	-4	3	37*	35
Cc1cccc2cc(-c3ccccc3)c(-c3ccccc3)c[n+]12	41	64*	42	20	2	53	2	44*
O=C(CSc1nnc(-c2ccccn2)n1-c1ccccc1)Nc1ccc2c(c1)OCCO2	x	24	x	0	x	x	x	x
CC1CCc2c(sc(NC(=O)CSc3ncn[nH]3)c2C#N)C1 (stereo not drawn)	53	86*	44	82*	-6	47	80*	84*
CN(C)c1ccc(C=c2c3cc([N+](=O)[O-])ccc3n3c2cc(-c2ccccc2)[n+]3C)cc1	53	68*	12	-4	-2	61	53*	59*
O=C(CN1C(=O)CCC1=O)c1ccc(-c2ccccc2)cc1	-17	10	-24	-5	-4	-19	x	x
CN(C)c1ccc([N+](=O)[O-])cc1C(=O)O	9	0	-5	15	5	12	x	x
COc1ccc(-c2nsc3c(N4CCCCC4)ncnc23)cc1	43	57*	54	33	3	40	3	63*
c1ccc2c(c1)[nH]c1c(N3CCCC3)ncnc12	7	44*	17	-18	-2	33	-3	23
COc1cc(-c2coc3c(C(=O)NCc4ccc(C(F)(F)F)cc4)cccc23)ccc1O	-15	3	-45	1	-1	-47	x	x
CCOC(=O)C(=CNc1ccc(C#N)cc1)C(=O)OCC	14	15	2	14	-8	14	x	x
CCOC(=O)c1ccc(NC(=O)C(C)NS(=O)(=O)c2ccc(OC)cc2)cc1 (stereo not drawn)	10	-2	2	-12	-3	5	x	x
CC(C)(C)c1ccc(-c2noc(CCC(=O)NC3CC3)n2)cc1	x	56*	x	x	x	x	-47	36
COc1ccc(S[C@]2(C(=O)N3CCN(c4ncccn4)CC3)CC(=O)N(c3ccc(OC)cc3)[C@@H]2c2ccc(OC)cc2)cc1	x	17	x	14	x	x	x	x
CN(C)S(=O)(=O)N1CCC(Oc2ccc(C(=O)NC3CCOC(C)(C)C3)cc2)CC1 (stereo not drawn)	-7	7	2	-25	-9	-6	x	x
SMILES	NCOA3 inh	COUP-TFII inh	NCOA1 inh	SRC2 inh	GalR3 antag	LRH-1 inv ag	Gal4-VP16 ctr	COUP-TFII conf
COc1ccc2cc3c(N)nn(C(=O)c4ccccc4Cl)c3nc2c1	60	45*	74*	39	-2	50	23*	36
CCOc1ccc(CCNC(=O)c2ccc3[nH]ccc3c2)cc1OCC	x	41*	x	x	x	x	-12	13
CCN(c1ccccc1)S(=O)(=O)c1cc(C(=O)Nc2ccc(Br)cc2)ccc1F	27	65*	31	24	6	31	-5	41*
CC(NC(=O)COC(=O)c1ccccc1O)c1ccccc1 (stereo not drawn)	1	-12	0	-4	0	8	x	x
COc1ccc(C(=O)Nc2ccc(Cl)c(S(=O)(=O)Nc3ccccc3OC)c2)cc1	17	63*	15	25	-7	20	9	67*
Cc1ccc[n+](CC(=O)/C=C2\N(C)c3ccccc3C2(C)C)c1	8	42*	24	4	-6	38	4	28
CCN(CC)S(=O)(=O)c1cc(NC(=O)Cc2ccc(S(=O)(=O)N3CCOCC3)s2)ccc1Cl	22	64*	14	32	-4	25	3	30
OC(c1ccccc1)(c1ccccc1)C1CCN(CCCNc2ccc(C(F)(F)F)cc2)CC1	x	4	x	2	x	x	x	x
CCC(=O)OCCNc1cc(SCCC(=O)OC)c2nonc2c1[N+](=O)[O-]	18	-19	5	-24	4	-23	x	x
CC(C)(C)NC(=O)CSc1nc2ccc(NC(=O)CSc3nnnn3Cc3ccccc3)cc2s1	38	67*	33	11	-4	38	2	51*
O=C1N(c2ccccc2)CC2C(c3ccccc3)C(c3ccccc3)N3CCCC123 (stereo not drawn)	x	15	x	25	x	x	x	x
COc1ccc(-c2cc3nc(NCc4ccc(N(C)C)cc4)n(C)c(=O)c3s2)cc1OC	7	39*	12	-10	-6	17	-21	56*
CCCCOc1ccc(C(=O)NC2CCCCN(Cc3cccc(Cl)c3)C2=O)cc1 (stereo not drawn)	x	38*	x	11	x	x	-1	23
